The list is not random: actives were taken first. Their share in the collection is about 7.2%.
RE007 growth inh: qHTS Assay for Inhibitors of the HIV-1 protein Vpr; S. pombe RE007 Vpr strain, BacTiter-Glo ATP luminescence, 24 h; Potency, µM (doses to about 92.2 µM), usual class: inhibitors; hit rate 0.21% among 360,000; AID 651644, 2012; active = well fitted falling curve with a large enough effect; inconclusive = small, poorly fitted or top-dose-only effect; inactive = no such curve, though single readings can be large or run the other way; note: nearly all actives have a fitted effect of over 50% in size
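Fission yeast strain RE007, carrying one chromosomally integrated HIV-1 vpr copy, was seeded at OD 0.01 in PMG+AL medium with 23 nL pinned compound. After 24 h at 30 °C and 99% humidity, viability was read by BacTiter-Glo luminescence.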
FMDV inh: High Throughput Screening for Foot and Mouth Disease Virus Antivirals | Potency, µM (titrated, usually from 57.9 µM), actives largely listed as inhibitors | FMDV antiviral cell-based qHTS | hit rate 1.2% among 410,000; calls by dose curve; tested in HEK293T cells; note: read-out not given here; nearly all actives have a fitted effect of over 45% in size
Sm TGR inh: qHTS Assay for the Inhibitors of Schistosoma Mansoni Peroxiredoxins. Schistosoma mansoni thioredoxin glutathione reductase (TGR), Q962Y6. purified TGR, DTNB reduction, TNB absorbance 405 nm. Potency, µM (titrated, usually from 114 µM), hits mostly inhibitors. hit rate 3% among 360,000. AID 485364, 2010; note: nearly all actives have a fitted effect of over 60% in size
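First, TGR (20 nM dispensed) and NADPH were mixed with compound. Second, a 15 min room-temperature incubation followed. Third, further NADPH and then DTNB were added to start the reaction. Finally, TNB absorbance was monitored kinetically.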
Lassa entry inh: qHTS for Inhibitors of binding or entry into cells for Lassa Virus; Lassa virus pseudotype entry inhibition, cell reporter; Potency, µM (series often up to 37.9 µM), hits mostly inhibitors; hit rate 1.2% among 300,000; calls by dose curve; tested in HEK293 cells; note: nearly all actives have a fitted effect of over 50% in size
MARV entry inh: qHTS for inhibitors of binding or entry into cells for Marburg Virus; Marburg virus pseudotyped entry inhibition, cell reporter; Potency, µM (top dose mostly 37.8 µM), hits mostly inhibitors; hit rate 1.8% among 300,000; AID 540276, 2011; calls by dose curve; tested in HEK293 cells
HCV inh: qHTS Assay for Inhibitors of Hepatitis C Virus (HCV). Potency, µM (titrated, usually from 41.8 µM), hits mostly inhibitors. Huh7.5.1 HCVcc-Cre infection, luciferase reporter, 44 h. AID 651820, 2012. hit rate 3.4% among 340,000
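Whole-lifecycle infectious HCVcc-Cre system; cells 1,000/well, compound then virus (~0.5 moi) added 4 h after plating, 44 h culture. Luciferase read 15 sec following 15 min substrate incubation, room temp.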
Each line names hits and unclear results; the compound was inactive in the other large screens; ! = a repeat was not active. Unless noted, calls come from the whole dose curve; as a rule, active = well fitted curve in the direction sought with a large enough effect; inconclusive = small, poorly fitted or top-dose-only effect, or another doubt; inactive = no such curve, though single readings can be large; an effect the other way counts as inactive or inconclusive.

Cc1c(-c2ccc(Cl)cc2)c(=O)oc2ccc(OC(=O)N3CCOCC3)cc12	none (no result: RE007 growth inh, MARV entry inh, HCV inh)
CCN(CC)CCCCN1c2ccccc2Sc2ccccc21	FMDV inh inconclusive, Lassa entry inh inconclusive, MARV entry inh 11µM, HCV inh inconclusive
CC/C=C\[C@H](O)[C@H](O)C1=C(C)C(=O)[C@]2(O1)C(=O)N[C@@](OC)(C(=O)c1ccccc1)C2O (stereo partly specified)	Sm TGR inh 39.8µM (no result: Lassa entry inh, MARV entry inh)
Cc1cccc(NC(=O)CSc2nnc(CNC(=O)c3ccc(S(=O)(=O)N(C)C)cc3)n2-c2cccc(C)c2)c1	Lassa entry inh 14.1µM, HCV inh inconclusive
CCN(CC)CCN1C(=O)C(=O)/C(=C(\O)c2ccc(Cl)cc2)[C@@H]1c1ccncc1	none (no result: RE007 growth inh, FMDV inh, Sm TGR inh, Lassa entry inh, HCV inh)
CC(NC(=O)c1cccnc1)c1nnc2n1CCN(Cc1ccc(-c3ccccc3)cc1)CC2 (stereo unspecified)	none (no result: RE007 growth inh, Sm TGR inh, Lassa entry inh, MARV entry inh, HCV inh)
CN(C(=O)C1CCCN(c2ncnc3c2nc2n3CCCCC2)C1)c1ccccc1F (stereo unspecified)	FMDV inh inconclusive, Lassa entry inh inconclusive (no result: RE007 growth inh, MARV entry inh, HCV inh)
O=C(NCCc1ccc(Cl)cc1)C1CCC(CNc2nc(=S)[nH]c3ccccc23)CC1 (stereo unspecified)	MARV entry inh inconclusive, HCV inh 11µM
COc1ccccc1C(CC(N)=O)c1ccco1 (stereo unspecified)	none
Cc1nn2c(N3CCN(C)CC3)cc(C(C)(C)C)nc2c1-c1ccccc1	FMDV inh inconclusive, Lassa entry inh inconclusive, MARV entry inh 10µM, HCV inh inconclusive
C=C(C(=O)c1ccccc1)C(C(=C)C(=O)c1ccccc1)c1ccc(OC)cc1	FMDV inh 28µM, HCV inh 3.5µM (no result: Lassa entry inh, MARV entry inh)
Cc1cccc2sc(NC(=O)CN(C)S(=O)(=O)c3cccs3)nc12	FMDV inh 40µM
Cc1cnc(C)c(N2CCN(Cc3nc(-c4cccc(F)c4F)oc3C)CC2)n1	Sm TGR inh 35µM, HCV inh inconclusive
COC(=O)c1cc2c(ccn2-c2ccc(F)cc2)n1CC(C)C	HCV inh 11µM
CC(Sc1ncnc2c1cnn2-c1ccccc1)C(=O)NCC1CCCO1 (stereo unspecified)	HCV inh inconclusive (no result: Lassa entry inh, MARV entry inh)
CCOC(=O)N1CCC(NC(=O)c2ccc(CS(=O)(=O)c3c(Cl)cccc3Cl)o2)CC1	Sm TGR inh inconclusive (no result: Lassa entry inh, MARV entry inh)
CCN(CC)CC#CCC(O)(c1ccccc1)c1ccc(Br)cc1 (stereo unspecified)	Lassa entry inh inconclusive, MARV entry inh 23µM, HCV inh 10µM
CN(CCOC(=O)/C=C/c1ccco1)Cc1ccccc1	Sm TGR inh 2.5µM (no result: Lassa entry inh, MARV entry inh)
CCOc1ccc(C(=O)Nc2nc3ccccc3[nH]2)cc1OCC	FMDV inh inconclusive, MARV entry inh 11µM, HCV inh inconclusive (no result: Lassa entry inh)
NN/C(=C\[N+](=O)[O-])Nc1ccccc1	Sm TGR inh 22.4µM
COc1ccc(CCN(C)CCc2ccc(OC)c(OC)c2)cc1OC	MARV entry inh 5µM! (no result: Sm TGR inh)
COC(=O)c1ccc(CN2[C@H](C(=O)OC)C[C@@]3(O)[C@H](O)[C@H](O)[C@H](O)C[C@@H]23)cc1	none (no result: Lassa entry inh, MARV entry inh)
Cc1ccc(N2C(=O)NC(=O)/C(=C\c3cn(CC(=O)O)c4ccccc34)C2=O)cc1	Sm TGR inh inconclusive (no result: Lassa entry inh, MARV entry inh)
COc1ccc(OC)c(CCNC(=O)c2cnn(-c3ccccc3)c2C2CCN(C(=O)OC(C)(C)C)CC2)c1	Lassa entry inh inconclusive (no result: RE007 growth inh, MARV entry inh, HCV inh)
Cc1ccccc1Cn1c(=N)n(CC(=O)c2ccc([N+](=O)[O-])cc2)c2ccccc21	Lassa entry inh inconclusive, MARV entry inh inconclusive
CCC(Sc1nc2cc3c(cc2c(=O)n1CCCCCC(=O)NCc1ccc2c(c1)OCO2)OCO3)C(=O)NCCCOC (stereo unspecified)	none (no result: RE007 growth inh, MARV entry inh, HCV inh)
COc1cccc(-c2nc(CS(=O)(=O)CC(=O)N3CCN(c4ccccc4)CC3)c(C)o2)c1	MARV entry inh inconclusive (no result: RE007 growth inh, HCV inh)
CC1CCN(c2cc3c(cc2F)c(=O)c(S(=O)(=O)c2cccc(Cl)c2)cn3Cc2ccccc2)CC1	none (no result: RE007 growth inh, MARV entry inh, HCV inh)
COc1ccc(NC(=O)NCCCN2CCN(c3ccccc3F)CC2)cc1	none
